Source: PubChem BioAssay
Shown is part of a subset that was picked to be rich in hits.
ROC1-CUL1 inh = blocks human RBX1-Cullin-1 di-ubiquitin formation; P62877+Q13616; in vitro K48 di-Ub FRET, acceptor:donor ratio, 45 min; inhibition, % at 10 µM; 0.6% of 140,000 active; in the data active means inhibition above about 25%
Each line names hits and unclear results; the compound was inactive in the other large screens.

CCOc1cc(/C=C2\C(=O)NN(c3ccccc3)C2=O)cc(Br)c1OCc1cccc(C)c1	none
CCOc1cc(CNc2ccc(O)cc2)cc(Cl)c1OCc1ccc(Cl)cc1	ROC1-CUL1 inh 86
C=CCOc1c(Br)cc(/C=C2\SC(=O)N(Cc3ccc(F)cc3)C2=O)cc1OCC	none
Cc1cc(C(=O)N2CCN(C3CCCCC3)CC2)cs1	none
COC(=O)Nc1ccc(S(=O)(=O)Nc2ccc(Oc3ccc(C#N)cc3)cc2)cc1	none
Nc1cccc(C(=O)OCC(=O)c2ccccc2)c1	none
Cc1ccc(C(=O)N2c3ccc(C(c4ccccc4)(c4ccccc4)c4ccccc4)cc3C(C)(c3ccc(F)cc3)CC2(C)C)cc1 (centres undefined)	none
COc1ccc(-c2nnc(SCC3=Nc4c(C)cc(C)cc4C(=O)C3)n2C)cc1	none
O=C(O)c1cc2cc(Br)ccc2oc1=O	none
O=C(O)c1ccnc(SCC(=O)c2ccccc2)c1	none
O=[N+]([O-])c1sccc1-c1ccsc1	ROC1-CUL1 inh 29
N#CN1CCN(C2Cc3ccccc3Sc3ccccc32)CC1 (centres undefined)	none
CN1C(=O)CC(=Nc2ccc(Cl)cc2)N(C)C1=O	none
O=C1NC(=S)N(c2ccc(F)cc2)C(=O)/C1=C\c1ccc(N2CCOCC2)o1	none
O=C(/C(=C\c1ccc(-c2ccc(Cl)cc2Cl)o1)C(=O)C(F)(F)F)c1ccccc1	none
CCCc1nn2c(=O)cc(N3CCCCC3)nc2s1	none
O=C1C(Cl)=C(N2CCN(Cc3ccccc3)CC2)C(=O)c2ccccc21	ROC1-CUL1 inh 104
CCOc1cc(/C=C2\SC(=S)N(c3ccc(OC)cc3)C2=O)ccc1OCC(=O)O	ROC1-CUL1 inh 57
O=C(CSc1ncccc1C(=O)O)c1ccc(O)c(O)c1	ROC1-CUL1 inh 31
O=C1NC(=Nc2ccc(C(=O)O)cc2)S/C1=C/c1ccccc1OCc1ccccc1	ROC1-CUL1 inh 94
O=C(NC1CCCCC1)N1CCCn2c(SCc3ccccc3Cl)nnc21	none
Cc1ccc(N2NC(=O)/C(=C/c3cc(Cl)ccc3O)C2=O)cc1C	none
O=C(CN1CCN(c2cc(Cl)cc3ncccc23)CC1)c1ccc(O)c(O)c1	ROC1-CUL1 inh 83.6
O=C(O)c1ccccc1SC1C(=O)Oc2ccccc2C1=O (centres undefined)	ROC1-CUL1 inh 46
CCSc1ccc(C(=O)N2CCCC2c2ccc(C(=O)NC)s2)s1 (centres undefined)	none
CCC(C)N1C(=O)S/C(=C/c2ccccc2Br)C1=O (centres undefined)	none
Cc1cc(C)nc(NS(=O)(=O)c2ccc(NC(=O)COc3ccc(Cl)cc3C)cc2)n1	none
COc1ccc(/C=C2\C(=O)NN(c3cccc(C(F)(F)F)c3)C2=O)cc1OC	none
COCc1ccc(C(=O)NCc2cccnc2Oc2ccc(C)nc2)s1	none
COc1ccc(NC(=O)N=C2CN(CC(C)C)C(=O)c3ccccc32)c(OC)c1	none
Cc1cc(C)cc(-n2nnc(C(=O)NC3CCS(=O)(=O)C3)c2C)c1 (centres undefined)	none
COc1ccc(N2C(=O)/C(=C\c3ccc(OC(=O)c4cccs4)c(OC)c3)SC2=S)cc1	none
CCN=C1CC=CC=C(C(=O)/C=C/c2cc(OC)ccc2OC)C1=O	none
CCc1cccc(C)c1-n1c(C)cc(/C=C2\C(=O)NC(=S)N(c3ccccc3F)C2=O)c1C	none
CC(C)S(=O)(=O)c1ncc(CN2CCOCC2)n1CCc1ccccc1	none
Cc1cn2c3c(=O)n(Cc4ccccc4)c(=O)n(C)c3nc2n1CCO	none
O=C(CN1CCc2ccccc21)NC1CCCCCC1	none
CCOC(=O)c1cccc(-c2ccc(C(c3c(C)[nH][nH]c3=O)c3c(C)[nH][nH]c3=O)o2)c1	ROC1-CUL1 inh 39.3
CC1C/C(=C\c2cccs2)C(=O)/C(=C/c2cccs2)C1 (centres undefined)	none
COc1cc(OC)c([N+](=O)[O-])cc1/C=C1\C(=O)NC(=S)N(C)C1=O	none
CC1(C)COC2(NC1=O)c1ccccc1-c1ccccc12	none
Cc1ccc(-c2cc(C(=O)NCCCn3ccnc3)c3ccccc3n2)o1	none
CCCCC1CN(CCC(=O)NCCc2ccncc2)Cc2ccccc2O1 (centres undefined)	none
O=C1NC(=S)N(c2cccc(F)c2)C(=O)/C1=C/c1ccc(Sc2ccc(Cl)cc2)o1	none
Cc1ccc(S(=O)(=O)N2CCc3ccccc32)c(C)c1NS(C)(=O)=O	none
COc1cc(/C=C2/SC(=S)N(c3cccc(C(F)(F)F)c3)C2=O)ccc1OC(=O)c1ccc(C)cc1	none
Cc1cccc2oc3ccccc3c(=O)c12	none
CC(C)CC(=O)C1CCCN(c2nncc(-c3cccc(Cl)c3)n2)C1 (centres undefined)	none
COc1ccc(C(C)C)cc1S(=O)(=O)NC1CC1	none
CN1C(=O)C=C(c2ccccc2)CC1=O	ROC1-CUL1 inh 99
C#CC(C)(C)OCC(O)CN1CCN(c2cccc(C(F)(F)F)c2)CC1 (centres undefined)	none
Cc1cc(=O)oc2c1cc(OCC(=O)NC(C)C)c1occ(C)c12	none
CN1C2CCC1/C(=C/c1cc(Br)cs1)C(=O)/C2=C\c1cc(Br)cs1	none
Cc1ccc(N2C(=O)/C(=C/c3ccc(N4CCN(C)CC4)o3)C(=O)NC2=S)cc1	none
COc1cccc(N2C(=O)/C(=C/c3ccc(O)cc3)SC2=S)c1	none
OCC1CCCN(c2ccc(-c3nc(CCc4ccccc4)no3)cn2)C1 (centres undefined)	none
Cc1ccc2c(c1)-c1c(c(C(=O)N3CCN(c4cc(C)ccc4C)CC3)nn1C)CS2	ROC1-CUL1 inh 44
CCOc1cccc(C(=O)NC2CCN(CC)CC2)c1	none
CC(C)(C)c1ccc(S(=O)(=O)c2cnc(SCC(=O)Nc3ccc(F)c(Cl)c3)[nH]c2=O)cc1	none
CCOc1cc(CNc2ccc(C)c(Cl)c2)cc(Cl)c1OCc1ccc(Cl)cc1Cl	none
O=C(COc1cccc2ccccc12)Nc1ccc(Cl)cc1C(=O)O	ROC1-CUL1 inh 25
CCOc1ccc(C2C(C(=O)c3ccc(C)o3)C(=O)C(=O)N2CCCN(CC)CC)cc1 (centres undefined)	none
COc1cc(C(=O)Nc2ccccc2C#N)cc(OC)c1OC	none
C=CCN1C(=O)NC(=O)/C(=C/c2cc(I)cc(I)c2OC)C1=O	none
c1nc2ncn3c(c-2n1)SCC3	none
CC1=Nc2ncnn2C(c2ccccn2)C1C(=O)Nc1cccc(C(F)(F)F)c1 (centres undefined)	none
O=c1[nH]cc(I)cc1I	none
Cc1ccc(Cl)cc1-c1ccc(/C=C2/C(=O)NC(=S)N(c3ccc(F)cc3)C2=O)o1	ROC1-CUL1 inh 45.9
CC1=CC2=NC(=O)C(C(=O)NCc3ccccc3Cl)C(=O)N2C=C1 (centres undefined)	none
O=C1c2ccccc2COC12OCc1ccccc12 (centres undefined)	none
O=C1C2C(c3ccc(Br)cc3)OC3(C(=O)c4ccccc4C3=O)C2C(=O)N1c1ccc([N+](=O)[O-])cc1 (centres undefined)	none
Cc1ccc2c(c1)C(=O)C(C(c1ccccc1Cl)C1C(=O)Oc3ccc(C)cc3C1=O)C(=O)O2 (centres undefined)	ROC1-CUL1 inh 63
O=C(NC(=S)Nc1ccc(-c2nc3ccccc3[nH]2)cc1)c1cncc(Br)c1	none
CC(CNC(=O)/C=C/c1cccc(Cl)c1)NC(=O)/C=C/c1cccc(Cl)c1 (centres undefined)	none
CC(Oc1ccccc1)C(=O)Nc1nc2ccccc2s1 (centres undefined)	none
O=C(CCC1CCCCC1)N1CCN(Cc2ccco2)CC1	none
Cc1nc(N2C(=O)C(=O)C(C(=O)c3ccccc3)C2c2ccc(Br)cc2)sc1C (centres undefined)	none
COc1cccc(CC(C2CCN(Cc3cc(Cl)ccc3O)CC2)N(C)C(=O)c2ccccn2)c1 (centres undefined)	none
CN(C(=O)c1coc(CN2CCN(c3ccccc3F)CC2)n1)C1CCOC1 (centres undefined)	none
CCOc1cc(C(c2c(C)[nH][nH]c2=O)c2c(C)[nH][nH]c2=O)cc(Br)c1OCc1cccc2ccccc12	ROC1-CUL1 inh 26
O=C(N/N=C/c1cc([N+](=O)[O-])ccc1O)c1ccccn1	none
Nc1c(C=C2C=C(Cl)C(=O)C(Cl)=C2)c(=O)nc2sc(C34CC5CC(CC(C5)C3)C4)nn12	ROC1-CUL1 inh 75.9
COc1cccc([C@H]2Nc3ccc(S(=O)(=O)Nc4ccc(C)c(C)c4)cc3[C@H]3C=CC[C@H]32)c1	none
COC(=O)CCC(=O)N1CCCC(C(=O)c2ccc3ccccc3c2)C1 (centres undefined)	none
Cc1ccc(OCCCOc2ccccc2/C=C2\C(=O)NN(c3ccccc3)C2=O)cc1	ROC1-CUL1 inh 36
CCOc1cc(/C=C2\SC(=Nc3ccc(Cl)cc3)NC2=O)cc(Cl)c1OCC(=O)O	ROC1-CUL1 inh 95.8
CCN=C1CC=CC=C(C(=O)/C=C/c2ccc(C#N)cc2)C1=O	none
CCNS(=O)(=O)c1cc(C(=O)NCC(C)C)ccc1OC	none
COc1ccc2oc(=O)c(-c3nnc(Nc4ccccc4OC)s3)cc2c1	none
